Results filed as inconclusive are left out. Where a call stands in place of a potency, no number is given. The source made the active and inactive calls. Unless noted, the call rests on the fitted dose curve; in most records, active means well fitted curve in the direction sought with a large enough effect in the repeat runs; inconclusive means weak or mixed curves; inactive means no such curve, though single readings can be large; an effect the other way counts as inactive or inconclusive.

A short description of one assay: qHTS assay to identify small molecule phospholipidosis (PLD) inducers (AID 1259344; active means well fitted curve in the direction sought with a large enough effect; an effect the other way counts as inactive or inconclusive). To be noted: HepG2 phospholipidosis, LipidTOX Red imaging, 24 h; series mostly up to 38.3 µM. In a few lines:
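Accumulated phospholipid, stained red by LipidTOX during 24 h compound treatment of HepG2 cells at 37 C, is quantified from images as pit number and intensity, normalised per cell using Hoechst-stained nuclei.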
A general note: Quantitative high-throughput screening tests each substance at several concentrations.
Regarding `CO/N=C(\C(=O)N[C@@H]1C(=O)N2C(C(=O)O)=C(C[N+]3(C)CCCC3)CS[C@H]12)c1csc(N)n1`, the Potency result is “inactive”.

As for `COc1cc2c(cc1OC)[C@@H](Cc1cc(OC)c(OC)c(OC)c1)[N+](C)(CCCOC(=O)CC/C=C/CCC(=O)OCCC[N+]1(C)CCc3cc(OC)c(OC)cc3[C@H]1Cc1cc(OC)c(OC)c(OC)c1)CC2` (some centres undefined), the Potency result is “inactive”. On to `O=P(O)(O)OP(=O)(O)OP(=O)(O)O`, for which the Potency result is “inactive”. With `C[S+](C)CCC(N)C(=O)O` (centres undefined), the Potency result is “inactive”.

A further assay is described as follows: qHTS assay to identify small molecule HDAC inhibitors (AID 1259364).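 Further: wild-type HCT-116 cells with endogenous class I/II HDAC activity; top concentration of the series differs between compounds; nearly all actives have a fitted effect of over 45% in size.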 To be noted: HCT-116 HDAC-Glo I/II luminescence, 2 h; series mostly up to 92.4 µM. In a few lines: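 Cells (HCT-116, wild type) are seeded at 1,500 per well, incubated overnight, treated with compound in DMSO for 2 hr, then developed with HDAC-Glo I/II reagent for 30 min at room temperature.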
As for `Nc1ccc(N)c([N+](=O)[O-])c1`, the Potency entry is “inactive”. For `CC(=O)N(C)C`, the Potency entry is “inactive”.

Consider `CCCCCCCC1CCC(=O)O1` (centres undefined), for which the Potency result was “inactive”.

With `COc1ccc2ccccc2c1`, the Potency entry is “inactive”. As for `CS(=O)(=O)c1ccc([C@@H](CC2CCCC2)C(=O)Nc2cnccn2)cc1Cl`, the Potency entry was “inactive”.

The nature of another assay: qHTS assay to identify small molecule agonists of the sonic hedgehog signaling (Shh) pathway (AID 1259368; calls by dose curve;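 further: NIH/3T3-derived 3T3Gli1-Luc cells carrying a stable Gli1-driven firefly luciferase reporter; nearly all actives have a fitted effect of over 15% in size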). To be noted: NIH/3T3 Gli1-Luc reporter, luciferase, 24 h; series mostly up to 92.4 µM. In a few lines: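 Cells of a mouse NIH/3T3 clone stably expressing luciferase under the Gli1 transcriptional response element are exposed to test chemicals for 24 hr at 37 C. Pathway activation is detected as a rise in luminescence.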
As to `O=C1Cc2ccccc2C1`, the Potency entry is “inactive”. Consider `Nc1ccc(N)c([N+](=O)[O-])c1`, for which the Potency entry is “inactive”. Turning to `CCCCCCCC1CCC(=O)O1` (centres undefined), the Potency entry is “inactive”. The same measure, in the same setting: to `COc1ccc2ccccc2c1` belongs “inactive”; to `CS(=O)(=O)c1ccc([C@@H](CC2CCCC2)C(=O)Nc2cnccn2)cc1Cl`, “inactive”.

For the origin of these results see PubChem BioAssay (Tox21).
